NRP1-CendR mod = NRP-1/CendR interaction modulation; O14786; 360,000 compounds, 0.85% hits; inhibition, % at 25 µM; AID 602438; FAM-RPARPAR peptide binding to NRP-1, fluorescence polarization;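 active = inhibition or corrected inhibition above about 18%, plus a signal ratio from 0.5 to 1.5, limit read from the data, passing the limit was not always enough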
F508del corr = correctors of CFTR F508del function in bronchial epithelial cells; activity (quench increase), % at 7.58 µM; CFBE cells, YFP halide quenching; stimulated with forskolin plus potentiator P3; % fluorescence drop versus neutral controls; 350,000 compounds, 0.36% hits;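 active = mean added fluorescence quench of at least 8% versus neutral control, with both replicates also reaching 8%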;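 also: cells transiently co-express mutant CFTR-F508del with the halide-sensitive YFP; corrector assay measuring rescue of mutant channel to the surface after 24 h compound exposure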
ATG4B inhibitor = ATG4B (human) cysteine protease inhibition; Q9Y4P1; ATG4B cleavage of LC3-PLA2, NBD-HPC fluorescence, 1 h; inhibition, % at 8.33 µM; 340,000 compounds, 0.51% hits; in the data active = inhibition above about 40%
Target sequence (Q9Y4P1 whole entry, looked up): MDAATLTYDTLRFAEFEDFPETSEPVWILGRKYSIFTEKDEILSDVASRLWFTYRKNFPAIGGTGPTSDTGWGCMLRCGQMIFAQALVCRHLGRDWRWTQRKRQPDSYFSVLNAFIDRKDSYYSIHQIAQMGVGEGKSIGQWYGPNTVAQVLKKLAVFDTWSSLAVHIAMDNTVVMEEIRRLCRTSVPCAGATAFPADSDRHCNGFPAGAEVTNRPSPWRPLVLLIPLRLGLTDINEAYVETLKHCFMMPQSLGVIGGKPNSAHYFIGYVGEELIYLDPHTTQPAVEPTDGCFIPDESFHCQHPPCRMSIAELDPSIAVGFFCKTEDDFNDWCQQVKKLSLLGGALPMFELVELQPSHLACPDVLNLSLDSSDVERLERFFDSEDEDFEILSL
SKN-1 block = inhibitors of C. elegans SKN-1 | C. elegans VP596 Pgst-4::GFP/RFP ratio, acrylamide-induced, 24 h | inhibition, % at 21.8 µM | 360,000 compounds, 0.49% hits;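 active = interference check ratio from 0.5 to 1.5 plus GFP to RFP signal ratio inhibition reaching or exceeding a fixed threshold, cut at about 30% in these data, passing the limit was not always enough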
MPTP block = inhibitors of mitochondrial permeability transition pore. 360,000 compounds, 1.4% hits. inhibition, % at 10 µM. AID 602449. isolated mouse mitochondria, Ca2+ swelling absorbance, 30 min;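 active = inhibition of 50% or more, scaled per plate between neutral and stimulator controls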;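 also: 0% = DMSO wells given calcium and 100% = 1 mM EGTA wells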
ATG4B conf = ATG4B (human) inhibition, single-dose confirmed. shares compounds with ATG4B inhibitor. ATG4B protease fluorescent substrate cleavage assay. inhibition, % at 8.33 µM. 320 compounds, 92% hits. AID 504757; in the data active = inhibition above about 39%
PLA2 ctr = counter-screen for ATG4B inhibitors: human phospholipase A2. shares compounds with ATG4B inhibitor. purified PLA2, NBD-C6-HPC fluorescence, 45 min. inhibition, % at 8.33 µM. 1,600 compounds, 66% hits; in the data active = inhibition above about 50%
Target sequence (P04054 whole entry, looked up): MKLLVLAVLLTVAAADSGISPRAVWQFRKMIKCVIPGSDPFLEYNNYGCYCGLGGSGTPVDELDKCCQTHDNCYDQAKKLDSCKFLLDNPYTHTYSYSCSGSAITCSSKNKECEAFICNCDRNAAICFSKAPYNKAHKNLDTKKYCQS
An asterisk follows results filed as active; · = not tested or not shown. Rows were chosen to be rich in hits. Some 2.7% of all compounds tested hit in one or more screens of this group.

SMILES	NRP1-CendR mod	F508del corr	ATG4B inhibitor	SKN-1 block	MPTP block	PLA2 ctr	others
Cc1ccccc1Oc1cc(NC(=O)CCCn2nc(C)c([N+](=O)[O-])c2C)cc([N+](=O)[O-])c1	19.3	·	66.0*	-2.1	25.8	62.5*
Cc1ccc(-c2csc(NC(=O)c3ccccc3F)c2C(=O)O)cc1	-4.2	1.9	55.4*	8.3	-0.3	58.1*
C[C@@H]1CN([C@H](C)CO)C(=O)c2cccc(NC(=O)NC3CCCCC3)c2O[C@@H]1CN(C)S(=O)(=O)c1cn(C)cn1	·	-1.0	·	·	·	·
O=c1c2ccccc2nc(SCc2cn3ccsc3n2)n1-c1ccc(F)cc1	-9.1	·	74.5*	-2.1	3.1	71.4*
CCC(=O)N1C[C@H](C)[C@@H](OC)CN(C)C(=O)c2cc(NS(C)(=O)=O)ccc2OC[C@H]1C	·	-0.9	·	·	·	·
COc1ccc(C#Cc2ccc3c(c2)[C@@H]2[C@@H](CCN2C(C)=O)[C@H](CO)N3C)cc1	·	-1.4	·	·	·	·
CCc1ccc(Oc2nnnn2-c2ccc(C(N)=O)cc2)cc1	1.6	-4.4	59.6*	6.7	-2.8	90.9*
O=C(O)c1ccc(S(=O)(=O)/N=C2\C=C(Nc3ccccc3F)C(=O)c3ccccc32)cc1	19.0*	2.6	76.7*	12.7	5.6	75.5*
CCn1cc(C(=O)NCc2cccc(C(F)(F)F)c2)c(=O)c2ccc(C)nc21	-4.2	-4.0	53.5*	14.2	1.1	49.5
O=C(Nc1cccc([N+](=O)[O-])c1)C1C2CC/C=C\CCC21 (stereo not given)	41.1*	0.0	54.0*	-9.6	34.0	66.0*
Cc1ccccc1NC(=O)c1ccc(NS(=O)(=O)c2cc(C(C)(C)C)cc(C)c2C)cc1	-0.8	2.8	46.9*	4.6	1.2	41.9
Cc1ccc(NC(=O)c2cc(NC(=O)CCC(=O)O)ccc2N2CCCCC2)cc1	-14.3	0.9	45.9*	11.4	-3.7	49.0
Cc1cc(N/C=C/C(=O)c2cccs2)ccc1F	-9.1	-0.1	-0.3	20.8	-1.8	·
COc1cccc(NC(=O)C[C@H]2CC[C@H]3[C@@H](COc4ccc(NC(=O)C5CCCC5)cc4C(=O)N3C)O2)c1	·	-1.5	·	·	·	·
Oc1ccc(Br)cc1/C=N/N1CCCCC1	-1.3	·	7.7	1.8	2.1	·
CC1=NN(c2ccc(C(=O)O)cc2)C(=O)/C1=C\c1ccc(OC(=O)c2cccs2)cc1	-104.8	-0.9	85.0*	-0.1	-0.7	70.0*
Cc1cc(Br)c(OCc2ccc(C(=O)N/N=C3\CC4CC=CC34)cc2)c(Br)c1 (stereo not given)	0.2	·	47.7*	8.6	2.7	49.1
O=C(Nc1nnc(CSCc2ccccc2F)s1)c1cccc([N+](=O)[O-])c1	-1.6	-0.7	50.7*	-0.7	23.4	58.0*
C[C@H]1CCCCO[C@@H](CN(C)CC2CCCCC2)[C@@H](C)CN([C@@H](C)CO)C(=O)c2cc(NS(=O)(=O)c3cn(C)cn3)ccc2O1	·	-2.5	·	·	·	·
O=c1cc(O)c2sc3nc(C(F)(F)F)c4c(c3c2[nH]1)CCCCC4	9.4	-4.2	45.0*	6.9	-0.8	40.7	ATG4B conf=59.3*
O=C(NCc1c(Cl)cccc1Oc1ccccc1)c1ccccc1	4.6	-1.2	47.2*	2.4	3.7	56.7*
Cc1ccc(C(=O)Nc2ncc(Cc3ccc(F)cc3)s2)o1	3.3	·	57.1*	-5.7	-1.6	64.2*
CC(C)NC(=O)Nc1cccc2c1O[C@H](CN(C)Cc1ccc3c(c1)OCO3)[C@@H](C)CN([C@H](C)CO)C2=O	·	-0.2	·	·	·	·
CN1C(=O)C(c2nnc(Nc3cccc4ccccc34)s2)C2CC1(C)Oc1ccccc12 (stereo not given)	-0.4	2.7	88.8*	23.3	-21.6	91.1*
CCOc1ccc(/C=N/NC(=O)c2c(C)n(C)c3ccc(OC)cc23)cc1	-2.6	7.7	-0.8	7.5	0.9	·
SMILES	NRP1-CendR mod	F508del corr	ATG4B inhibitor	SKN-1 block	MPTP block	PLA2 ctr	others
Cc1cccc2cc(C#N)c(SCCN3CCCCC3)nc12	·	·	-12.8	·	·	·
Cc1cccc(-n2c(CCc3ccccc3)nnc2SCC(=O)c2ccccc2)c1	2.2	·	72.4*	5.5	6.9	75.4*
CCC(=O)N[C@@H]1C=C[C@@H](CC(=O)NCc2ccccc2OC)O[C@@H]1CO	·	-3.5	·	·	·	·
Cc1ccc(NS(=O)(=O)c2cc(Br)cnc2N)c(Cl)c1	-1.3	-0.6	7.9	-0.7	6.3	·
O=C(Nc1cccc(C(F)(F)F)c1)c1ccco1	-24.2	·	-0.8	3.0	5.1	·
Nc1n[nH]c2cc(=O)n(-c3cccc(C(F)(F)F)c3)nc12	0.5	0.4	-17.5	5.5	1.4	·
COc1ccc(/C=C2/Sc3ccc(C(=O)N4CCc5ccccc5C4)cc3NC2=O)cc1	-29.0	·	69.4*	1.2	-0.9	82.2*
CO[C@@H]1CN(C)C(=O)c2ccc(NC(C)=O)cc2OC[C@@H](C)N(C(=O)Cc2cccnc2)C[C@H]1C	·	-1.1	·	·	·	·
Cn1c(-c2c(N)n(CCCc3ccccc3)c3nc4ccccc4nc23)nc2ccccc21	-38.5	-1.5	42.4*	-1.4	2.2	51.6*
CCCNC(=O)C[C@@H]1C[C@@H]2c3cc(NC(=O)Nc4ccccc4)ccc3O[C@@H]2[C@H](CO)O1	·	2.0	·	·	·	·
C#Cc1ccc([C@@H]2C=C(C(=O)O)O[C@H](OCC)[C@H]2CCCO)cc1	-29.8	-0.9	58.6*	-6.1	0.0	72.4*
COC(=O)C[C@H]1CC[C@@H]2[C@H](COc3ccc(NC(=O)Nc4cccc(Cl)c4)cc3C(=O)N2C)O1	·	-2.8	·	·	·	·
Brc1ccc(-c2nc(-c3ccncc3)no2)cc1	8.6	-1.0	-0.8	11.6	0.3	·
CCCNC(=O)N1CC2(C1)[C@H](c1ccccc1)[C@@H](CO)N2CC1CCCC1	·	-2.9	·	·	·	·
COc1ccccc1NC(=O)N[C@@H]1CC[C@@H](CC(=O)N[C@H](C)c2ccccc2)O[C@H]1CO	·	-1.9	·	·	·	·
c1ccc(-c2ccc(-c3cnc4n3CCCCC4)cc2)cc1	-14.9	·	52.4*	16.9	0.7	58.9*
COCCOc1ccc(C(F)(F)F)cc1NC(=O)CN1C(=O)NC2(CCc3ccccc32)C1=O (stereo not given)	-8.1	1.5	98.5*	5.0	-2.5	4.3
COc1ccc2c3c(n(C)c2c1)[C@H](CO)N(C(=O)C1CCC1)CC31CCN(C(=O)CN(C)C)CC1	·	-1.0	·	·	·	·
CN(Cc1ccc(Cl)cc1Cl)C(=O)c1cccc(S(=O)(=O)N2CCN(c3ccccc3)CC2)c1	10.0	-0.7	-5.8	-4.3	1.9	·
CCN(CC)S(=O)(=O)c1ccc(N2CCOCC2)c(NC(=O)c2ccc(N3CCCC3=O)cc2)c1	-0.5	1.4	-2.5	-3.6	-0.7	·
Cc1nn(CCCC(=O)Nc2cc(Oc3ccc(F)cc3)cc([N+](=O)[O-])c2)c(C)c1[N+](=O)[O-]	-7.4	·	56.3*	-6.0	37.8	60.4*
